Rows were chosen to be rich in hits. Some 3.2% of all compounds tested hit in one or more screens of this group.
CDK5 inh = CDK5/p35 (human) kinase inhibition | Q00535+Q15078 | Recombinant CDK5/p35, ADP-Glo luminescence, 60 min | inhibition, % at 10 µM | 330,000 tested, 0.01% active | AID 488839;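 active = highest replicate inhibition of at least 50% and at least 75% of replicates reaching 50%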
Target sequence (Q00535 whole entry, looked up): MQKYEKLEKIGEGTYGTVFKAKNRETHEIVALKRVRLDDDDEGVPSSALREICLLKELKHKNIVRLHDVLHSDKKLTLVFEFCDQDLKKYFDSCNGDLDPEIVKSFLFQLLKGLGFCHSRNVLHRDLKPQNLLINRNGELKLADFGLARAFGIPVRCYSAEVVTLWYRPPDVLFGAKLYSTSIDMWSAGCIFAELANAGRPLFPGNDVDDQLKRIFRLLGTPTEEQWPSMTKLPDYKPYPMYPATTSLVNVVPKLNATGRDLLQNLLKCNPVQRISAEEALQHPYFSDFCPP
Target sequence (Q15078 whole entry, looked up): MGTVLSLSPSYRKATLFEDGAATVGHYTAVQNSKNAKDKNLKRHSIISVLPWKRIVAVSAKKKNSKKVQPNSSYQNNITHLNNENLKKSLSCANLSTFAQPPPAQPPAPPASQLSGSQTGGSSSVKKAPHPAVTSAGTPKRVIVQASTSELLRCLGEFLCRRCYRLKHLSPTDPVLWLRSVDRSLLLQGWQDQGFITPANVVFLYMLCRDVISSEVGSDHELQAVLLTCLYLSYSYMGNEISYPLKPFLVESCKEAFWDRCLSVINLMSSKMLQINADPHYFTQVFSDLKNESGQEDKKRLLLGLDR
Dyrk1A ADPGlo = blocks rat Dyrk1A kinase activity; Q63470; ADP-Glo luminescence, NFATc1 peptide; inhibition, % at 12.5 µM; 310,000 tested, 0.43% active; in the data active = inhibition above about 50%
SMARCA2 act = activators of SMARCA2 function; activation, % at 9.1 µM; AID 652017; MG213 cells, MMTV-luciferase reporter, dexamethasone, overnight; 370,000 tested, 1% active; in the data active = activation above about 7.8%
dFosB act = enhances mouse delta FosB homodimer DNA binding. 340,000 tested, 0.99% active. P13346. purified delta FosB, TAMRA-CDK5 oligo fluorescence polarization; percent of positive-control signal above neutral wells. activation, % at 25 µM;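 active = mean activation above about 17%, with every replicate also reaching it, limit read from the data, passing the limit was not always enough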
Rtt109 HAT inh = C. albicans Rtt109 histone acetyltransferase inhibition | purified Rtt109/Vps75, ThioGlo CoA-SH fluorescence, 4 h | inhibition, % at 34.9 µM | 330,000 tested, 0.16% active | AID 540336;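 active = inhibition of at least 50% in every replicate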
esBAF inh = blocks esBAF chromatin remodeling in mouse ES cells; AID 602393; reporter increase, % at 12.5 µM; 350,000 tested, 2% active; Bmi1-luciferase knock-in reporter, 24 h; 100% = twice the neutral-well signal; in the data active = activation above about 40%;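 note: a rise in the Bmi1 reporter signal indicates esBAF inhibition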
SMARCA2 conf = confirmation of SMARCA2 (BRM) function activators; shares compounds with SMARCA2 act; MG213 cells, MMTV-luciferase with dexamethasone, luminescence, overnight; MG213 cells expressing E1A, Rb sequestered; DMSO wells 0%, reference activator 100%; activation, % at 9.1 µM; 3,500 tested, 30% active; AID 652260;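 active = activation above its plate's cutoff, the mean activation of tested wells plus 3 SD, cut at about 7.9% in these data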
VP16 Luc act = activates GAL4-VP16 luciferase, flagging SMARCA2 activator hits | activation, % at 9.1 µM | HEK293 GAL4-VP16 pG5luc reporter, luciferase luminescence; scaled: DMSO wells 0%, SAHA wells 100% | shares compounds with SMARCA2 act | 3,500 tested, 41% active;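 active = activation above the solvent-only control well mean plus 3 SD, averaged across control plates, cut at about 5.2% in these data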
Each line names hits and unclear results; the compound was inactive in the other large screens (follow-up assays come after a bar, where shown).

COc1ccccc1S(=O)(=O)N1C[C@H](O)COC[C@H]2O[C@@H](CC(=O)O)CC[C@@H]21	none (no result: CDK5 inh, Dyrk1A ADPGlo, SMARCA2 act, dFosB act, Rtt109 HAT inh)
O=C(O)CCS(=O)(=O)c1nc(-c2cccs2)cc(C(F)(F)F)n1	SMARCA2 act 13.2 | SMARCA2 conf inactive | VP16 Luc act inactive
C[C@H]1CN([C@@H](C)CO)C(=O)c2cccc(NS(=O)(=O)c3ccccc3)c2O[C@@H]1CN(C)Cc1ccc(-c2ccccc2)cc1	none (no result: CDK5 inh, Dyrk1A ADPGlo, SMARCA2 act, dFosB act, Rtt109 HAT inh)
N#C/C(=N\Nc1cccc(F)c1)C(=N)N1CCCCCC1	SMARCA2 act 8.5 (no result: esBAF inh) | SMARCA2 conf inactive | VP16 Luc act 11.0
CN1C(=O)c2cc(NC(=O)c3cccs3)ccc2OC[C@H]2O[C@@H](CC(=O)NCCN3CCCCC3)CC[C@@H]21	none (no result: CDK5 inh, Dyrk1A ADPGlo, SMARCA2 act, dFosB act, Rtt109 HAT inh)
COc1ccc(-c2csc(C(O)c3ccc(F)cc3)n2)cn1 (configuration not stated)	SMARCA2 act 8.1 (no result: CDK5 inh, Dyrk1A ADPGlo, dFosB act, Rtt109 HAT inh) | SMARCA2 conf inactive | VP16 Luc act inactive
CCCNc1c(NS(=O)(=O)c2ccc(C(C)(C)C)cc2)c(=O)oc2ccccc12	none
COc1ccc(Nc2nc(N)nc(CSc3nccn3C)n2)cc1	SMARCA2 act 8.7 (no result: esBAF inh) | SMARCA2 conf inactive | VP16 Luc act 8.2
O=C(C=Cc1ccccc1)CC(c1ccccc1)N1CCOCC1 (configuration not stated)	SMARCA2 act 8.8 (no result: esBAF inh) | SMARCA2 conf inactive | VP16 Luc act inactive
O=C(Nc1ccc(F)cc1)c1cnccn1	SMARCA2 act 8.7 (no result: CDK5 inh, Dyrk1A ADPGlo, dFosB act, Rtt109 HAT inh) | SMARCA2 conf inactive | VP16 Luc act inactive
Cc1ccc(C(=O)N2CCCC(C(F)(F)F)C2)cc1S(=O)(=O)N1CCOCC1 (configuration not stated)	SMARCA2 act 8.0 (no result: Dyrk1A ADPGlo) | SMARCA2 conf inactive | VP16 Luc act inactive
Cc1ccc(-c2cc(C(=O)NC3CCCCC3)no2)cc1	none
Cc1noc(C)c1S(=O)(=O)N(C)C[C@@H]1OCCCC[C@@H](C)Oc2ccc(NC(=O)c3ccccc3)cc2C(=O)N([C@@H](C)CO)C[C@H]1C	none (no result: CDK5 inh, Dyrk1A ADPGlo, SMARCA2 act, dFosB act, Rtt109 HAT inh)
CC(C)c1cn(CC[C@H]2CC[C@@H](NC(=O)C3CC3)[C@@H](CO)O2)nn1	none (no result: CDK5 inh, Dyrk1A ADPGlo, SMARCA2 act, dFosB act, Rtt109 HAT inh)
COc1ccccc1NC(=O)N[C@H]1CC[C@H](CCNC(=O)Cc2ccccn2)O[C@H]1CO	none (no result: CDK5 inh, Dyrk1A ADPGlo, SMARCA2 act, dFosB act, Rtt109 HAT inh)
Cc1cc(NCCN2CCOCC2)c2ccc3ccccc3c2n1	SMARCA2 act 11.2 (no result: esBAF inh) | SMARCA2 conf 21.4 | VP16 Luc act inactive
CC(C)=C1C(=O)NN(c2ccc(F)c(Cl)c2)C1=O	none
Cc1cccc(/C(N)=N/OC(=O)c2ccoc2C)c1	SMARCA2 act 8.1 | SMARCA2 conf 13.0 | VP16 Luc act 12.9
COc1ccccc1C#Cc1cnc2c(c1)C(=O)N([C@@H](C)CO)C[C@@H](C)[C@@H](CN(C)C(C)=O)O2	none (no result: CDK5 inh, Dyrk1A ADPGlo, SMARCA2 act, dFosB act, Rtt109 HAT inh)
C/C=C/c1cnc2c(c1)C(=O)N([C@@H](C)CO)C[C@H](C)[C@@H](CN(C)C(=O)Nc1ccc(F)cc1)O2	none (no result: CDK5 inh, Dyrk1A ADPGlo, SMARCA2 act, dFosB act, Rtt109 HAT inh)
COc1cccc(C(=O)O/N=C(\N)c2ccc(C)cc2)c1	none
CN(C)CCNC(=O)c1cccc(-c2cc(NC=O)c3ncc(-c4cccc(C(F)(F)F)c4)n3c2)c1	SMARCA2 act 34 (no result: CDK5 inh, Dyrk1A ADPGlo, dFosB act, Rtt109 HAT inh) | SMARCA2 conf 29 | VP16 Luc act inactive
C=CCNC(=O)C1CC(=O)N(c2ccc(OCC(=O)Nc3ccc(C)cc3)cc2)C1 (configuration not stated)	dFosB act inconclusive
CCOC(=O)/C(C#N)=C/c1c[nH]c2ccccc12	SMARCA2 act 10.8 (no result: esBAF inh) | SMARCA2 conf inactive | VP16 Luc act inactive
c1ccc2c(c1)C1=NCCN1c1ccccc1-2	SMARCA2 act 23.8 (no result: CDK5 inh, Dyrk1A ADPGlo, dFosB act, Rtt109 HAT inh, esBAF inh) | SMARCA2 conf 371.5 | VP16 Luc act inactive
CN(C)c1ccc2c(c1)[C@@H]1C[C@@H](CC(=O)NCc3ccccc3F)O[C@@H](CO)[C@@H]1O2	none (no result: CDK5 inh, Dyrk1A ADPGlo, SMARCA2 act, dFosB act, Rtt109 HAT inh)
Cc1nn(-c2ccccc2)c(N)c1-c1ccccc1	SMARCA2 act 11, esBAF inh 67 (no result: Dyrk1A ADPGlo) | SMARCA2 conf 8.2 | VP16 Luc act 12
Cc1occc1C(=O)N/N=C/c1cnn(C)c1C	SMARCA2 act 8.8 | SMARCA2 conf inactive | VP16 Luc act inactive
CC1CCC(NC(=O)c2cccn2C)CC1 (configuration not stated)	SMARCA2 act 8.8 | SMARCA2 conf 10.8 | VP16 Luc act 10.8
O=C(COc1ccccc1Cl)NCCc1ccc2c(c1)OCCO2	SMARCA2 act 11 (no result: esBAF inh) | SMARCA2 conf inactive | VP16 Luc act inactive
CN(C)CCCNc1cc(C(C)(C)C)nc2c(-c3ccccc3)cnn12	SMARCA2 act 9.3 (no result: esBAF inh) | SMARCA2 conf inactive | VP16 Luc act 6.7
COc1cc(O)c2c(=O)c(-c3ccc(O[C@@H]4O[C@H](CO)[C@@H](O)[C@H](O)[C@H]4O)cc3)coc2c1	SMARCA2 act 8.8 | SMARCA2 conf 12.7 | VP16 Luc act 9.1
C=CCN=Cc1c(C)[nH]n(-c2ccccc2)c1=O	SMARCA2 act 8.5 (no result: esBAF inh) | SMARCA2 conf inactive | VP16 Luc act 6.2
CCOc1ccc2[nH]c3nc(SCC(=O)OC(C)C)nnc3c2c1	none
Cc1nc2ccc(C(=O)Nc3ccc(N(C)C)cc3)cc2s1	none (no result: esBAF inh)
N/C(=N\OC(=O)c1ccc2c(c1)OCO2)c1ccc(Cl)cc1	SMARCA2 act 8.9 | SMARCA2 conf 10.2 | VP16 Luc act 6.8
COc1ccccc1CNc1ncnc2c1cnn2-c1ccccc1	SMARCA2 act 8.2, esBAF inh 70.8 | SMARCA2 conf inactive | VP16 Luc act inactive
O=C(Nc1ccccc1)[C@@H]1[C@@H](CO)[C@@H]2Cn3c(cccc3=O)[C@@H]2N1C(=O)C1CCC1	none (no result: CDK5 inh, Dyrk1A ADPGlo, SMARCA2 act, dFosB act, Rtt109 HAT inh)
N#CC1(c2ccc(NC(=O)c3ccccc3F)cc2)CCCC1	SMARCA2 act 9.5 (no result: Rtt109 HAT inh, esBAF inh) | SMARCA2 conf 9.3 | VP16 Luc act 8.6
Cc1cccc(N=NC(=S)NNc2cccc(C)c2)c1	SMARCA2 act 8.7, esBAF inh 52.2 | SMARCA2 conf inactive | VP16 Luc act 9.1
O=C(Nc1ccccc1)c1ccc2c(c1)CCN2S(=O)(=O)c1ccccc1	none
Cc1c(/C=N\NC(=O)c2ccc(F)cc2)cnn1C	none (no result: CDK5 inh, esBAF inh)
Cc1ccc(NC(=O)CCn2c(=O)c3cccn3c3ccccc32)c(C)c1	dFosB act inconclusive
COc1ccc(CNC(=O)c2ccc(C(C)C)cc2)cc1	SMARCA2 act 11 (no result: esBAF inh) | SMARCA2 conf inactive | VP16 Luc act 17
O=C(OCC(=O)N1CCN(S(=O)(=O)c2ccc(Cl)cc2)CC1)c1ccc([N+](=O)[O-])o1	SMARCA2 act 8.9 | SMARCA2 conf inactive | VP16 Luc act inactive
O=C(C[C@H]1CC[C@@H]2[C@H](COC[C@H](O)CN2S(=O)(=O)c2ccccc2F)O1)NCc1ccccc1F	none (no result: CDK5 inh, Dyrk1A ADPGlo, SMARCA2 act, dFosB act, Rtt109 HAT inh)
CS(=O)(=O)c1ccc(Cl)c(NC(=O)Cc2ccsc2)c1	none
C[C@@H]1CN([C@H](C)CO)C(=O)c2cccc(NS(=O)(=O)c3ccccc3)c2O[C@@H]1CN(C)S(=O)(=O)c1cccs1	none (no result: CDK5 inh, Dyrk1A ADPGlo, SMARCA2 act, dFosB act, Rtt109 HAT inh)
COc1ccc([C@H]2CC(=O)C=C(c3ccc4c(c3)OCCO4)C2)cc1	SMARCA2 act 8.3 | SMARCA2 conf inactive | VP16 Luc act inactive
